AHR activator: human AHR activation; AHR-responsive luciferase reporter cells, luminescence; P35869; AID 2796; actives 2.5% (n = 320,000); activation, % at 5 µM; in the data active = activation above about 47%;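 note: 0% = vehicle wells and 100% = reference agonist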
DAX1 inh-1: blocks DAX1 repression of SF-1 activated StAR promoter; HEK293T StAR-luciferase reporter, SF-1/DAX-1 repression relief; inhibition, % at 6.8 µM; actives 1.1% (n = 370,000);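 active = inhibition above the mean over all tested compounds plus 3 SD, cut at about 3.6% in these data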;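 note: 0% = DAX-1 cells with DMSO and 100% = cells lacking DAX-1 with DMSO; higher inhibition means more luminescence from relief of DAX-1 repression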
hcDAF-12 act: activates DAF-12 receptor from parasite H. contortus | HEK293 hcDAF-12 lit1-tk-luc reporter, luminescence; 0% DMSO, 100% Δ7-dafachronic acid | activation, % at 6.8 µM | actives 1.4% (n = 370,000) | AID 652067;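 active = activation above the mean of all tested compounds plus 3 SD, cut at about 5.5% in these data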;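 note: 100% = response to 3 µM Δ7-dafachronic acid high control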
hgDAF12 agonist: activates the H. glycines DAF-12 receptor ligand-binding domain; activation, % at 6.8 µM; actives 1.8% (n = 370,000); HEK293 GAL4-hgDAF12 UAS-luciferase reporter, agonist luminescence; normalized to butyrate control;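 active = activation above a cutoff set at the mean of all screened compounds plus 3 SD, cut at about 10% in these data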;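 note: 0% = DMSO wells and 100% = sodium butyrate wells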
DAX1 inh-2: NR0B1 (DAX1) inhibition. HEK293 Gal4-DAX1 luciferase reporter, luminescence. P51843. inhibition, % at 6.75 µM. actives 0.99% (n = 340,000);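 active = inhibition above the mean over all tested compounds plus 3 SD, cut at about 4.2% in these data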;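 note: 0% = DAX1-transfected cells with DMSO and 100% = empty-vector control cells with DMSO; inhibition shows as a rise in luminescence from relieved DAX1 repression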
ssDAF-12 act: activators of S. stercoralis DAF-12 nuclear receptor | HEK293 ssDAF-12/GRIP1 lit1-tk-luc reporter, luminescence; % of 3 µM dafachronic acid response | activation, % at 6.8 µM | actives 1% (n = 370,000) | AID 652126;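 active = activation above the mean over all tested compounds plus 3 SD, cut at about 0.9% in these data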;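 note: 0% = DMSO-only wells and 100% = 3 µM delta7-dafachronic acid wells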
An asterisk follows results filed as active; / = not tested or not shown. This is a sample that favours compounds with a hit; in the whole collection about 5.7% have one here.

SMILES | AHR activator | DAX1 inh-1 | hcDAF-12 act | hgDAF12 agonist | DAX1 inh-2 | ssDAF-12 act
O=C(NNC(=O)c1ccc2nonc2c1)Nc1ccc(Cl)cc1 | 77* | 0 | -1 | -3 | / | -2
C[C@@H]1CCN(C2CC2)S(=O)(=O)c2ccc(N3CCC[C@@H]3CO)cc2O1 | / | 0 | -1 | 0 | / | 0
O=C(NCSc1ccncn1)c1ccccc1 | 2 | 0 | -1 | 2 | 4.9* | -1
CC1CCCN(C(=O)COc2ccc3c(c2)OCO3)C1 (centres undefined) | 52* | 2 | 2 | 5 | 0 | 0
O=C(O)c1ccc(-n2ncc3c2/C(=C/c2cccc([N+](=O)[O-])c2)CC3)cc1 | 2 | 0 | 4 | 0 | 0 | 0.9*
COn1c(-c2ccccc2)nc2ccc(Cl)cc21 | 4 | 0 | 1 | 12* | 1 | 1
O=C(CSc1nnc(-c2ccncc2)n1Cc1ccco1)c1ccc(Cl)cc1 | 5 | 0 | -1 | 0 | -1 | -2
CC(C)(C)c1ccc(C(=O)Nn2cnnc2)cc1 | 4 | 0 | 4 | 5 | 3 | 1.0*
CC1CCCC(NC(=O)c2ccc3c(c2)OCO3)C1C (centres undefined) | 70* | 3 | 3 | 7 | 0 | -1
Cc1cccc(C)c1NC(=O)CN1CCNCC1 | -2 | 1 | -1 | 1 | 0 | -1
O=C(NCC1(c2ccccc2)CCOCC1)c1ccc(Br)o1 | 41 | -1 | -1 | 2 | -1 | -1
Cc1cc(C(=O)COC(=O)CC2Sc3ccccc3NC2=O)c(C)n1-c1cccc(C(F)(F)F)c1 (centres undefined) | 6 | 0 | 4 | 2 | 0 | 1.2*
Cc1cc(=O)oc2c(C)c(OCC(=O)NCC3CCC(C(=O)O)CC3)ccc12 (centres undefined) | 0 | 1 | 1 | 1 | 1 | -1
COc1ccc(CN(CC(=O)NCc2ccccc2)C(=O)CCC(=O)Nc2cc(C)ccn2)cc1 | -1 | 0 | -1 | 0 | -2 | 0
C[C@@H]1CN(C(=O)c2cc(COc3cccc(C(F)(F)F)c3)on2)C[C@H](C)O1 | 19 | 3 | 3 | 11* | 2 | -1
O=[N+]([O-])c1nn(-c2ccc(Cl)cc2)n(O)c1=NCc1ccccc1 | 0 | 0 | -2 | 3 | 5.0* | -1
Cc1nnc(SCCC(=O)Nc2nc(-c3ccccc3)ns2)s1 | 67* | 0 | 3 | 0 | 0 | -1
O=C1C2CCCN2C(c2ccc(F)cc2)N1c1cccc(Cl)c1 (centres undefined) | 0 | 1 | 6.4* | 3 | 3 | -1
Cn1c(SCc2ccccc2C#N)nc2ccccc2c1=O | 14 | 0 | 1 | 1 | 1 | 0
CC(=O)c1ccc(NC(=S)NC(C)CCc2ccccc2)cc1 (centres undefined) | -2 | 1 | -1 | 1 | 3 | 0
COc1cc(C)ccc1OCC(=O)NC1CCCCCC1 | 7 | 4.3* | 0 | 8 | 1 | -1
Cn1c(=N)n(CC(=O)c2ccc(Cl)c(Cl)c2)c2ccccc21 | 54* | 0 | 5 | 1 | -3 | 0
C=CCN1[C@@H](C)[C@H](c2ccccc2)Oc2cccc(NCCc3ccccc3)c2S1(=O)=O | / | 3 | -1 | 0 | / | 1
C/C(=N\NC(=O)c1ccccc1C)c1cccnc1 | 33 | 0 | 0 | 7 | 1 | -1
Cc1ccc(C)c(-n2c(SCC(=O)NC(C(=O)O)C(C)C)nnc2-c2cccc(Cl)c2)c1 (centres undefined) | 1 | 0 | -1 | 1 | 0 | -1
SMILES | AHR activator | DAX1 inh-1 | hcDAF-12 act | hgDAF12 agonist | DAX1 inh-2 | ssDAF-12 act
CC(Cc1ccccc1)NC(=O)CCNNC(=O)c1ccncc1 (centres undefined) | / | -2 | -1 | 0 | 1 | -1
Cc1ccc(/C=N/Nc2nc(C)cc(C)n2)cc1 | 23 | 0 | -1 | 3 | 1 | -1
COc1ccc(C(=O)CC(=O)C(=O)NCCc2cccc(C)c2)cc1 | 1 | 0 | 6.4* | 1 | 2 | -1
COc1cccc(Nc2nnc(SCC3CCCCO3)s2)c1 (centres undefined) | 51* | 1 | 0 | 6 | 0 | 0
O=C(c1cccc(F)c1F)N1CCCc2ccccc21 | 51* | 0 | 0 | 1 | 0 | -1
Cc1ccc(S(=O)(=O)N(C)c2ccc(C(=O)NCC(c3ccccc3)N3CCCC3)cc2)cc1 (centres undefined) | / | 4.0* | -1 | 0 | 3 | -1

Screening results from PubChem.
